This is a sample that favours compounds with a hit; in the whole collection about 19% have one here.
IL-1B inflam inh: qHTS for Inhibitors of Inflammasome Signaling: IL-1-beta AlphaLISA Primary Screen; THP-1 LPS/ATP IL-1B secretion, AlphaLISA, 16 h; hits give low values; activity change, % at 57.5 µM; 360,000 compounds, 4.7% hits; AID 743279, 2014; in the data active = activity change below about -50%; inconclusive = mostly about -30% to -49%
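Secreted IL-1B measured by AlphaLISA bead assay after 16 h compound exposure of THP-1 cells; compounds (final up to 57.5 uM) added 1 h before LPS (250 ng/mL) and ATP (1.25 mM) stimulation; lower signal means less secretion.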
TDP1 cell noCPT: qHTS for Inhibitors of human tyrosyl-DNA phosphodiesterase 1 (TDP1): qHTS in cells in absence of CPT | Potency, µM (titrated, usually from 46.2 µM), without a hit: at the highest dose activity change, negative = growth inhibition, hits mostly inhibitors | DT40 Tdp1-/- hTDP1 cells, no CPT, ATP luminescence, 48 h | 420,000 compounds, 15% hits | AID 686978, 2013; also: potency is read from the fitted curve at half-maximal effect; nearly all actives have a fitted effect of over 55% in size
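Compound effects on proliferation are scored in DT40 Tdp1-/-;hTDP1 cells in the absence of CPT. ATP levels (CellTiter-Glo luminescence) are recorded after a ≥48 hr, 37 °C incubation.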
ELG1 DNA repair: qHTS screen for small molecules that inhibit ELG1-dependent DNA repair in human embryonic kidney (HEK293T) cells expressing luciferase-tagged ELG1 | HEK293T ELG1-luciferase reporter, luminescence, 16 h; DNA damage induced by 5-fluorouridine | Potency, µM (top dose mostly 46.1 µM), for inactives: top-dose activity change, negative = inhibition, usual class: inhibitors | 330,000 compounds, 2.3% hits; also: potency is read from the fitted curve at half-maximal effect; nearly all actives have a fitted effect of over 55% in size
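Reporter activity after DNA damage by 5-fluorouridine is monitored. Compound-treated cells incubate 16 hr at 37 °C, then ONE-Glo is added for 30 min before luminescence reading.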
TDP1 inh: qHTS Assay for Inhibitors of Tyrosyl-DNA Phosphodiesterase (TDP1). Tyrosyl-DNA phosphodiesterase 1 (Homo sapiens), Q9NUW8. recombinant TDP1, AlphaScreen DNA substrate cleavage. Potency, µM (doses to about 130 µM), without a hit: top-dose activity change, negative = inhibition, hits mostly inhibitors. AID 485290, 2010. 350,000 compounds, 0.28% hits; also: potency is read from the fitted curve at half-maximal effect; nearly all actives have a fitted effect of over 40% in size
Target sequence (Q9NUW8 whole entry, looked up): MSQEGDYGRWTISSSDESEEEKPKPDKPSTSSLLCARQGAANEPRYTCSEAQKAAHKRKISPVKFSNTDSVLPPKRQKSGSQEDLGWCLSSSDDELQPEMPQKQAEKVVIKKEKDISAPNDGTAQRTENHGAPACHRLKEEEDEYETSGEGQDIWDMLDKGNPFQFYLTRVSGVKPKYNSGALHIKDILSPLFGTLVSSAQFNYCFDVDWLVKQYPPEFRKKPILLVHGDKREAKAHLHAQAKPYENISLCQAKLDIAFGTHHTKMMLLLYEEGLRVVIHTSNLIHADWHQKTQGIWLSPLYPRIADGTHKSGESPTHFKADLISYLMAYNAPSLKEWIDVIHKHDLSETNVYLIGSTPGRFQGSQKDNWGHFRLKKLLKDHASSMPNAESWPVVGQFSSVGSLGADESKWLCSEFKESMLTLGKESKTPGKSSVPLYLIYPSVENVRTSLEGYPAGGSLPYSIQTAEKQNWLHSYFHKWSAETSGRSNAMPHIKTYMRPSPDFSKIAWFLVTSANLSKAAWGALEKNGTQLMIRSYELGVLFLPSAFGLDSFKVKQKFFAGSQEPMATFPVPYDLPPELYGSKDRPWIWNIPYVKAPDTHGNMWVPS
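Enzyme-compound mixtures sat 15 min at room temperature, followed by a 5 min reaction with 15 nM final substrate and 10 min with AlphaScreen beads. Recombinant human Tdp1 was used at 1 nM final.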
TDP1 cell CPT: qHTS for Inhibitors of human tyrosyl-DNA phosphodiesterase 1 (TDP1): qHTS in cells in presence of CPT | chicken DT40 Tdp1-/-;hTDP1 cells + 20 nM CPT, ATP luminescence, 48 h | Potency, µM (top dose mostly 46.2 µM), for the others: at the highest dose activity change, negative = growth inhibition, most hits filed as inhibitors | 420,000 compounds, 12% hits | AID 686979, 2013; also: potency is read from the fitted curve at half-maximal effect; nearly all actives have a fitted effect of over 55% in size
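Cell growth measured by CellTiter-Glo luminescence after a minimum 48 h, 37 C compound exposure with 20 nM CPT in Tdp1-knockout DT40 cells stably expressing hTDP1, seeded 400/well; qHTS titration format.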
Giardia killer: Small Molecules that selectively kill Giardia lamblia: qHTS | 340,000 compounds, 0.15% hits | activity change, % at 7.66 µM, hits read low | Giardia lamblia trophozoite viability; in the data active = activity change below about -80%; inconclusive = between about -30% and that limit;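 also: parasites exposed to compound for two days anaerobically before the ATP read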
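Each well holds 100 Giardia trophozoites and compound. After two days (48 hrs) at 37 deg C in anaerobic conditions, ATP is quantified by luminescence.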
* hit, by the source's call; ? = inconclusive; . = no result given; [ ] = dose if it differs, or a comment. Unless noted, calls follow the shape of the dose curve; as a rule, active = well fitted curve in the direction sought with a large enough effect; inconclusive = small, poorly fitted or top-dose-only effect, or another doubt; inactive = no such curve, though single readings can be large; an effect the other way counts as inactive or inconclusive. % is scaled to controls: 0 for no effect and ±100 for the full control effect.

SMILES	IL-1B inflam inh	TDP1 cell noCPT	ELG1 DNA repair	TDP1 inh	TDP1 cell CPT	Giardia killer
Cc1ccc(-n2c(Cc3ccccc3)nnc2SCc2nc(-c3cccs3)no2)cc1C	.	23µM*	.	4%	?	.
Cc1ccc(C(=O)NCc2n[nH]c(=S)n2-c2ccccc2)cc1[N+](=O)[O-]	18	-8%	-19%	1%	-8%	-5
CCOC(=O)c1c(NC(=O)c2ccc(S(=O)(=O)N3CCOCC3)cc2)sc2c1CCN(C)C2	-4	?	-7%	8%	-26%	9
Cc1ccc2c(c1)cc(CN(C)Cc1nc(C)cs1)c(=O)n2C	.	-20%	.	.	0%	.
CC(C)c1ccccc1NC(=O)Nc1ccc2c(c1)OCO2	6	-20%	19%	4%	16µM*	7
CCN(CC)S(=O)(=O)c1ccc(N2CCN(c3cccc(OC)c3)CC2)c([N+](=O)[O-])c1	-13	8.2µM*	?	6%	13µM*	3
C[C@H]1CN([C@@H](C)CO)C(=O)CCCn2nncc2CO[C@H]1CN(C)S(=O)(=O)c1ccc(C#N)cc1	5	-10%	.	.	-11%	.
O=C(/C=C/c1ccco1)Nc1cccc(NC(=O)/C=C/c2ccco2)n1	10	21µM*	?	.	23µM*	-22
Cc1cc2c(n1-c1ccc(C(=O)NCc3ccccc3Cl)cc1)CCCC2	.	18µM*	.	9%	23µM*	.
COc1ccc(N(CC(=O)Nc2cccc(Cl)c2C)S(=O)(=O)c2c(C)nn(C)c2C)cc1	.	?	.	0%	?	.
CC(=O)NN1C(=O)/C(=C2/Sc3ccccc3N2C)SC1=S	19	-6%	?	.	-25%	-6
NC(N)=NCC1COC2(CCCCC2)O1 (centres undefined)	.	-2%[21.1 µM]	.	.	-4%[21.1 µM]	.
CCC1CCCCN1S(=O)(=O)c1ccc(S(=O)(=O)N(Cc2cccs2)C2CC2)cc1 (centres undefined)	62	23µM*	?	3%	18µM*	-8
COC(=O)c1[nH]nc(-c2ccccc2)c1-c1ccccc1	0	?	.	.	3%	-12
COC(=O)[C@@H]1CC[C@H](C)[C@@H](c2ccc(C)cc2)N1C(=O)c1ccc(/C=N/O[C@@H](C)c2cn([C@H](CO)Cc3ccccc3)nn2)cc1	.	.	15µM*	3%	.	.
Cc1cc(=O)n(C(C)C(=O)N2CCCc3ccccc32)c2c1c(C)nn2-c1ccccc1 (centres undefined)	.	?	.	7%	16µM*	.
Cc1ccc(N(C)C(=O)c2ccc3c(Cl)c4c(nc3c2)CCC4)cc1C	-65*	?	-11%	4%	?	17
O=S(=O)(c1cccc(Cl)c1)n1c(/C=C/c2ccccc2Cl)nc2ccccc21	.	13µM*	.	3%	18µM*	.
COc1ccc(-c2nc3ccccc3o2)cc1NC(=O)C(C)Oc1ccc(Cl)cc1Cl (centres undefined)	.	23µM*	.	-3%	?	.

Screens (PubChem)
